Measurements from PubChem BioAssay AID1362 (SRMLSC, 2008).
Out of some 190,000 compounds screened, about 4,000 (2.1%) were called active. No stated cut-off is given here; in the data, active means inhibition above about 58%; inactive means the rest, inconclusive results apart; tested in S. cerevisiae. Shown is part of a subset that was picked to be rich in actives.

Test: growth inhibition of WT strain, primary screen, mitochondrial fusion inhibitor project, WT and mutant strains, chemical genetic (AID 1362)
Conditions: mitochondrial fusion phenotypic screen, at 10 µM
[1] = WT strain, growth inhibition, stronger effect = higher value

Compound | inhibition [1] | inhibition (mutant strain inhibition) [%]
CCCCc1nc(NCc2ccccc2)c(C#N)c2c1CCCC2 | -9.79% (inactive) | 2.15
CCCN(C(=O)CSc1nnnn1C)c1c(N)n(Cc2ccccc2)c(=O)[nH]c1=O | -4.08% (inactive) | -15.2
COc1ccc(N2CCN(CCNC(=O)c3nnc(Cc4c(F)cccc4Cl)o3)CC2)cc1 | 82.5% (active) | -0.13
Oc1cccc(C2c3[nH]c4ccccc4c3CCN2Cc2cnn(-c3ccccc3)c2)c1 (configuration not stated) | 59.9% (active) | -4
Cc1cc(OCCOc2cccc3cccnc23)c(C)cc1Cl | 14.6% (inactive) | 20.4
CC(NC(=S)Nc1ccccc1)C1COc2ccccc2O1 (configuration not stated) | 5.96% (inactive) | 2.67
FC(F)(F)COc1nc(N2CCCCC2)nc(N2CCNCC2)n1 | 3.34% (inactive) | 2.8
CS(=O)(=O)N1CCc2cc(C(=O)Nc3ccccc3)ccc21 | -2.67% (inactive) | -18.5
COc1ccc(CN2CN(C3CCCC3)CSC2=S)cc1 | -12.1% (inactive) | -26.6
CC(C)NC(=S)N1CCN(C(c2ccccc2)c2ccccc2)CC1 | 64.7% (active) | 29.4
CCC(C(=O)OCC(=O)Nc1c(Cl)cc(Cl)cc1Cl)c1ccccc1 (configuration not stated) | 11.1% (inactive) | -9.47
CCCNC(=O)c1ccccc1NC(=O)CSCc1ccc(OC)cc1 | 72.9% (active) | 19.6
Cc1cc(C)n(-c2nnc(N3CCN(c4ccccc4)CC3)nn2)n1 | 12.1% (inactive) | 10.8
COc1cccc(NC(=S)NCc2ccccn2)c1 | -0.62% (inactive) | 6.49
CCC(=O)N(Cc1cc2ccccc2[nH]c1=O)c1ccc(OC)cc1 | -16% (inactive) | 1.27
CC(/C=C/c1ccccc1)=N\NC(=O)C1CC1(C)c1ccccc1 (configuration not stated) | 71.7% (active) | 59.3
COc1ccccc1NC(=S)NC(=O)C(C)C | 48% (inactive) | 2.93
O=C(CN1CCN(c2ccc(Cl)cc2)CC1)NCc1cccs1 | 14.4% (inactive) | -1.49
Cc1ccc(COc2ccc(/C=N/NC(=O)CN3CCCCC3)cc2)cc1 | 0.04% (inactive) | -4.75

Compound | inhibition [1] | inhibition (mutant strain inhibition) [%]
CC(C(=O)N=Nc1c(O)n(C)c2ccc(Br)cc12)n1cnc2ccccc2c1=O (configuration not stated) | 17.8% (inactive) | 30.6
CCc1ccc(-c2nn(-c3ccccc3)cc2CSC(=N)N)cc1 | 90.2% (active) | 35.6
NS(=O)(=O)c1ccc(CCNC(=O)c2ccc([N+](=O)[O-])cc2[N+](=O)[O-])cc1 | -6.04% (inactive) | -5.86
COc1ccc(CN(C)C(=S)Nc2ccc(Cl)cc2Cl)cc1 | 22.4% (inactive) | 21.9
CCC1(CC)Cc2ccccc2-c2nc3ccccc3c(=O)n21 | -30.3% (inactive) | 0.33
CC1(C)CC2CC(C)(CN2c2ncnc3ccc(Br)cc23)C1 (configuration not stated) | 64.4% (active) | 47.6
FC(F)(F)c1cc(-c2cccs2)nc(NCc2ccco2)n1 | 6.76% (inactive) | 7.71
COc1ccc2c(c1)CCc1c(C(=O)N3CCc4ccccc4C3)noc1-2 | 73.9% (active) | 68
COc1ccc(C(=O)Nc2ccc(N3CCC(C)CC3)cc2)cc1Br | -5.4% (inactive) | 7.51
CN(CCOc1ccc(Br)cc1)CC(=O)Nc1cccc(S(=O)(=O)NC2=NCCC2)c1 | -4.79% (inactive) | -2.03
COc1ccccc1/C=N\Nc1cc(C)nc(-n2nc(C)cc2C)n1 | 69.1% (active) | 28.4
Cc1ccccc1NC(=S)N(CCCN1CCOCC1)Cc1cccs1 | 20.9% (inactive) | -3.99
CC(=O)Nc1ccc(S(=O)(=O)N(C)c2ccc(OCC(=O)OCC(=O)N3CCCCC3)cc2)cc1 | 0.1% (inactive) | -22.2
COc1cc(S(=O)(=O)N2CCOCC2)ccc1NC(=O)COc1ccc(N(C)S(=O)(=O)c2ccc(C)cc2)cc1 | 3.51% (inactive) | -4.35
Cc1ccc(NC(=O)CSc2nnc(-c3cnccn3)n2Cc2ccco2)cc1C | -14.2% (inactive) | -7.75
COC(=O)Cc1ccc(NC(=S)NCc2ccco2)cc1 | 6.76% (inactive) | 3.2
CC(Sc1nncn1C)C(=O)Nc1cc(C(F)(F)F)ccc1N1CCOCC1 (configuration not stated) | -29% (inactive) | -7.18
CCn1cc(C(=O)NCCCN2CCCCCC2)c(=O)c2cc(S(=O)(=O)N3CCc4ccccc4C3)ccc21 | 4.36% (inactive) | -2.13
O=C(COC(=O)Cc1ccc(Br)cc1)Nc1c(F)c(F)c(F)c(F)c1F | 19.9% (inactive) | 7.41

Compound | inhibition [1] | inhibition (mutant strain inhibition) [%]
Cc1nn(-c2ccc([N+](=O)[O-])cc2)c(N)c1-c1ccccc1 | 6.29% (inactive) | -26
COC(=O)Cc1ccc(N(Cc2ccccc2F)S(=O)(=O)c2ccc(Br)cc2)cc1 | 69.7% (active) | 64.6
Cc1nnc(SCC(=O)NCc2ccccc2)s1 | 9.71% (inactive) | 1.45
COc1cccc(-c2nc(S(=O)(=O)c3ccccc3)c(N3CCOCC3)o2)c1 | -12% (inactive) | -5.11
CCOC(=O)c1cnc2[nH]c3ccccc3n2c1=O | 2.43% (inactive) | -12.9
COc1ccc(NC(=O)C(Br)C(C)C)cc1 (configuration not stated) | -7.51% (inactive) | 2.44
Cc1nn(CC(=O)NCc2ccccn2)c(C)c1[N+](=O)[O-] | -4.5% (inactive) | 4.36
CSC1=N/C(=C\C=C\c2cccs2)C(=O)S1 | 70.3% (active) | 37.4
Cn1cccc1C(C#N)c1ccccc1C#N (configuration not stated) | -2.23% (inactive) | -5.92
COc1cc(NS(=O)(=O)c2ccccc2)ccc1-n1nc(C)cc1C | -33.7% (inactive) | 2.02
CC(C)Oc1ccc(CCc2n[nH]c(=S)n2Cc2ccccc2)cc1 | 13.3% (inactive) | 0.86
CCOC(=O)c1c(C2CC2)csc1NC(=O)CSCc1c(C)noc1C | -0.08% (inactive) | 6.46
COc1ccc(NC(C)=O)cc1NC(=O)CN1CCN(c2ccccn2)CC1 | -13.6% (inactive) | -9.7
[O-][n+]1c2c(nn1-c1ccc(Cl)c(Cl)c1)-c1nonc1CC2 | 38% (inactive) | 6.81
COCCn1c(CN(Cc2ccccc2)Cc2ccccc2)nc2c1c(=O)n(C)c(=O)n2C | 13% (inactive) | -1.28
CC(C)CC(CO)N1CCN(C(=O)c2ccc(Cl)cc2Cl)CCC1=O (configuration not stated) | -10.3% (inactive) | 1.82
CCOc1cc(N2CCOCC2)c(OCC)cc1NC(=O)C1=NN(c2cccc(C)c2)C(=O)CC1 | -2.98% (inactive) | 16.4
Cc1cccc(NC(=S)NCCc2ccc(F)cc2)c1C | 74.7% (active) | 64.6
